Source: PubChem
DSG3 Ab inh = blocks pemphigus antibody binding to human desmoglein-3 | binding (percent of control), % at 10 µM | 0.48% of 310,000 active | AID 588358 | P32926 | DSG3-coupled beads, scFv-anti-DSG3-GFP binding, flow cytometry; stronger effect = lower value;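 active = binding more than 3 SD below its plate's average and above zero; inconclusive = below that plate limit but binding exactly zero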;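 note: hits lower antibody fragment binding to DSG3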
Target sequence (P32926 whole entry, looked up, the tested form may be a part): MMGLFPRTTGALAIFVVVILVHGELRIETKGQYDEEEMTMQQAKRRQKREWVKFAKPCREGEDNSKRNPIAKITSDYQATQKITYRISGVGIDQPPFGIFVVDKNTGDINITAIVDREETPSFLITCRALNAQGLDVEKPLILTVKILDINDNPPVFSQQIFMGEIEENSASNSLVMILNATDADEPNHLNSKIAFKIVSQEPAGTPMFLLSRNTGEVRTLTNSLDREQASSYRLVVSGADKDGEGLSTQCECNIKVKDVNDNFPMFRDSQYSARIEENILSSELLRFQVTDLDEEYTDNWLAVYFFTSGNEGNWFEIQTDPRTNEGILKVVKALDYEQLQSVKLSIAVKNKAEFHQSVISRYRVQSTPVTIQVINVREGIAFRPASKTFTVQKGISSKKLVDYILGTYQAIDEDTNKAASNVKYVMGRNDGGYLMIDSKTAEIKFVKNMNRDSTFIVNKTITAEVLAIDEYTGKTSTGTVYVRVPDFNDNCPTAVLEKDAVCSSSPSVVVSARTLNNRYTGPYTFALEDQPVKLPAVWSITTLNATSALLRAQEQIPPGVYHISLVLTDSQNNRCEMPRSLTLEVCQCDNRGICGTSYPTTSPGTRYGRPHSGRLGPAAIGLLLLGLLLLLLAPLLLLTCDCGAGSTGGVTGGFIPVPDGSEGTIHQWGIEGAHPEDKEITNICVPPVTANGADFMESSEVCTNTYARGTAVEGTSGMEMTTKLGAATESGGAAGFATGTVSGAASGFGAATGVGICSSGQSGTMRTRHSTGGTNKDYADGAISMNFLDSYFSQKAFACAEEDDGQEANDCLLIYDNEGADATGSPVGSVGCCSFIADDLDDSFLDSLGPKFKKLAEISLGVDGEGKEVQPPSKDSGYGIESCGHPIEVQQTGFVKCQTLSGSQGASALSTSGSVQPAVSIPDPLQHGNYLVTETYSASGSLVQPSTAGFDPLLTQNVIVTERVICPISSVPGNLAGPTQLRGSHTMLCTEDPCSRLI
AGP1 TOR yeast = yeast TOR pathway AGP1-GFP modulation; S. cerevisiae AGP1-GFP multiplex flow cytometry, 3 h; GFP as percent of DMSO wells; AID 2066; GFP response vs DMSO, % at 10 µM; 0.02% of 320,000 active;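 active = GFP response relative to DMSO above a set limit, near screen average plus 3 SD, cut at about 150% in these data; inconclusive = fewer than 70 cells counted for the yeast strain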;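 note: median GFP channel fluorescence of the gated AGP1 strain per well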
RPL19A-GFP yeast = yeast TOR pathway RPL19A-GFP modulation; S. cerevisiae RPL19A-GFP strain, flow cytometry, 3 h; stronger effect = lower value; percent response vs DMSO, % at 10 µM; 0.3% of 330,000 active; AID 2025;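 active = percent response vs DMSO below 50%; inconclusive = fewer than 70 events counted for the yeast strain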;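 note: median channel GFP fluorescence of the barcoded RPL19A-GFP strain; lower means less RPL19A-GFP as with rapamycin TOR inhibition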
CIT2 TOR yeast = modulators of TOR pathway CIT2-GFP in S. cerevisiae; S. cerevisiae CIT2-GFP strain, flow cytometry, 3 h; 100 means same as DMSO wells; GFP response vs DMSO, % at 10 µM; 0.065% of 320,000 active;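 active = GFP response relative to DMSO above a set limit, near the screen mean plus 3 SD, cut at about 150% in these data; inconclusive = Fewer than 70 cells measured for a yeast strain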;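 note: ratio of well median GFP fluorescence to mean of DMSO wells on the plate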
LAP4 TOR yeast = alters LAP4-GFP fluorescence in TOR pathway yeast screen. 0.34% of 320,000 active. S. cerevisiae LAP4-GFP multiplex, flow cytometry GFP, 3 h; median GFP as percent of DMSO wells. GFP response vs DMSO, % at 10 µM;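 active = GFP response vs DMSO above a set limit, about the screen mean plus 3 SD, cut at about 150% in these data; inconclusive = under 70 cell events counted for the yeast strain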
MEP2-GFP yeast = yeast TOR pathway MEP2-GFP modulation; 0.51% of 330,000 active; S. cerevisiae MEP2-GFP strain, flow cytometry GFP, 3 h; 100% = DMSO control level; AID 2016; GFP response vs DMSO, % at 10 µM;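 active = GFP response versus DMSO above a set limit, roughly screen mean plus 3 SD, cut at about 180% in these data; inconclusive = fewer than 70 cells counted for a yeast strain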;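 note: median GFP fluorescence of the barcode-gated MEP2-GFP cells per well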
Large screens that a line does not name were inactive; [ ] = dose if it differs, or a comment. Rows were chosen to be rich in hits. Some 1.2% of all compounds tested hit in one or more screens of this group.

CC(NC(=O)C1CCC(CNS(=O)(=O)c2ccccc2)CC1)c1ccccc1 (configuration not stated)	MEP2-GFP yeast 311
COc1ccc(-c2csc(NC(C)c3nc4cc(Cl)c(Cl)cc4n3CCOCCO)n2)cc1 (configuration not stated)	none
CN(Cc1cc2ccccc2[nH]c1=O)S(C)(=O)=O	DSG3 Ab inh 54
Cc1ccc(Nc2cc(C)nn2-c2nc(C)cc(C)n2)cc1	none
N=C1C=CC(=C(c2ccc(N)cc2)c2ccc(N)cc2)C=C1	none (no result: AGP1 TOR yeast, RPL19A-GFP yeast, CIT2 TOR yeast, LAP4 TOR yeast, MEP2-GFP yeast)
ClC(Cl)(Cl)c1nc2ccccc2n2nncc12	none
O=C(O)C(=Cc1ccccc1[N+](=O)[O-])c1ccc2c(c1)OCO2	none (no result: AGP1 TOR yeast, RPL19A-GFP yeast, CIT2 TOR yeast, LAP4 TOR yeast, MEP2-GFP yeast)
Cc1ccccc1CN(c1ccc(C(N)=O)cc1)S(C)(=O)=O	AGP1 TOR yeast inconclusive, RPL19A-GFP yeast 17[may fluoresce violet], CIT2 TOR yeast inconclusive, MEP2-GFP yeast 310[may fluoresce violet]
Cc1[nH]c2ccccc2c1CN1CCC(CO)(Cc2ccccc2)CC1	RPL19A-GFP yeast 42[may fluoresce violet], CIT2 TOR yeast inconclusive
COc1ccc2[nH]c3nc(SCC(=O)NNC(=O)c4ccc(OC)c(OC)c4)nnc3c2c1	DSG3 Ab inh 14.6
Cn1c(=O)oc2cc(S(=O)(=O)N3CCCC(C(=O)Nc4nccs4)C3)ccc21 (configuration not stated)	none
O=C(Cc1ccccc1)N/N=C/c1cccn1-c1ccc([N+](=O)[O-])cc1	AGP1 TOR yeast inconclusive, RPL19A-GFP yeast 32[may fluoresce violet], CIT2 TOR yeast inconclusive, LAP4 TOR yeast inconclusive, MEP2-GFP yeast 185[may fluoresce violet] (no result: DSG3 Ab inh)
O=C(NCCc1ccccc1)C1CCN(C(=O)Nc2ccccc2)CC1	none
CC(=O)n1cc(Nc2ccc([N+](=O)[O-])cc2)c2ccccc21	none
CC1CCN(S(=O)(=O)c2cccc(-c3cn4cc(Cl)ccc4n3)c2)CC1	LAP4 TOR yeast 158.3
Cc1nn(Cc2c(Cl)cccc2Cl)c(C)c1C(=O)NCc1ccc(C)n1C	CIT2 TOR yeast inconclusive, MEP2-GFP yeast 215.9[may fluoresce violet] (no result: AGP1 TOR yeast)
COc1ccc(-n2sc3ccc(F)cc3c2=O)cc1	DSG3 Ab inh 50
Cc1cccc(-n2nc3c(c2NC(=O)c2ccco2)CSC3)c1C	DSG3 Ab inh 87
Cc1nn(Cc2ccccc2)c(Cl)c1C(=O)NCc1ccc(C)n1C	none
Cc1nc(-c2ccc(S(=O)(=O)Nc3cccc(Cl)c3)cc2)co1	DSG3 Ab inh 59
CCCc1cc(=O)[nH]c(SCC(=O)N2CCN(S(=O)(=O)c3ccc4ccccc4c3)CC2)n1	DSG3 Ab inh -2.3
C=CCN1CC(=O)N2C(C)c3[nH]c4ccccc4c3C[C@H]2C1=O (some centres not stated)	AGP1 TOR yeast inconclusive, CIT2 TOR yeast inconclusive, MEP2-GFP yeast 226[may fluoresce violet]
O=C(CNC(=S)N(Cc1ccccc1F)C1CCCCC1)NCCCN1CCOCC1	AGP1 TOR yeast inconclusive, CIT2 TOR yeast inconclusive, MEP2-GFP yeast 317[may fluoresce violet]
O=C1N[C@H]2CC=C[C@H]2Nc2ccccc21	DSG3 Ab inh 68 (no result: AGP1 TOR yeast, RPL19A-GFP yeast, CIT2 TOR yeast, LAP4 TOR yeast, MEP2-GFP yeast)
COCC(C)n1c(SCC(=O)Nc2c(C)n(C)n(-c3ccccc3)c2=O)nc2ccccc2c1=O (configuration not stated)	none
Cc1ccc(C(=O)N/C(=C/c2ccco2)C(=O)N2CCCCC2)cc1	none
Cc1nc(NC(=O)c2ccccc2)sc1-c1cc(C(=O)N2CCOCC2)nn1Cc1ccccc1	none (no result: AGP1 TOR yeast, RPL19A-GFP yeast, CIT2 TOR yeast, LAP4 TOR yeast, MEP2-GFP yeast)
CCOC(=O)c1c(O)c2ccccc2n(CC)c1=O	none
O=c1cc(-c2c(F)c(F)c(F)c(F)c2F)oc2c(F)c(F)c(F)c(F)c12	LAP4 TOR yeast 176.8 (no result: DSG3 Ab inh)
CCOC(=O)c1ccc(NS(=O)(=O)c2ccc3c(c2)oc(=O)n3C)cc1	none
O=C(c1ccc(Cl)cc1)N1CCC(C(=O)N2CCN(c3ncccn3)CC2)CC1	none
Cc1cc(O)c(C(C)C)cc1NS(=O)(=O)c1ccccc1	DSG3 Ab inh inconclusive, RPL19A-GFP yeast 46[may fluoresce violet], CIT2 TOR yeast inconclusive, MEP2-GFP yeast 182[may fluoresce violet]
CCCOc1ccc(-c2c(C(=O)N/N=C/C3CC=CCC3)nnn2-c2nonc2N)cc1 (configuration not stated)	none (no result: DSG3 Ab inh)
CCc1cc(CNC(=O)c2ccc3nc(Cc4ccc(OC)c(OC)c4)oc3c2)on1	none
C/C(=N\NC(=O)COc1ccccc1-c1ccccc1)c1ccccn1	LAP4 TOR yeast 171
Cc1cc(C)c2c(N)c3ccccc3nc2n1	RPL19A-GFP yeast 14.9[may fluoresce violet], CIT2 TOR yeast inconclusive (no result: DSG3 Ab inh)
COc1ccc(CCC(=O)Nc2nccs2)cc1OC	RPL19A-GFP yeast 47[may fluoresce violet], CIT2 TOR yeast inconclusive, MEP2-GFP yeast 198[may fluoresce violet]
COc1cc(OC)c(NC(=O)c2cncn2-c2ccc(F)cc2)cc1Cl	none
COc1ccc(N2CCN(C(=O)COCc3cc(-c4ccc5c(c4)OCO5)on3)CC2)cc1	DSG3 Ab inh 71
Cc1ccc2nc(NC(=O)c3ccco3)sc2c1	none
CCCCn1c(N)c(N(CC(C)C)C(=O)C2CCCN(C(=O)c3ccc(Cl)cc3)C2)c(=O)[nH]c1=O (configuration not stated)	none
CCOC(=O)c1cn(-c2ccc([N+](=O)[O-])cc2)c2cc(Cl)c([N+](=O)[O-])cc2c1=O	DSG3 Ab inh 62
CC(=O)c1c(C)[nH]c(C(=O)CN2C(=O)NC3(CCCCC3)C2=O)c1C	none (no result: AGP1 TOR yeast, RPL19A-GFP yeast, CIT2 TOR yeast, LAP4 TOR yeast, MEP2-GFP yeast)
N#CC1=C(N)C2=C(N3CCCCC3)CCCC2C1(C#N)C#N (configuration not stated)	none
COc1cccc(NC(=O)/C=C/c2ccc([N+](=O)[O-])cc2)c1	MEP2-GFP yeast 193.1
COc1ccccc1N(CC(=O)NCc1ccco1)S(=O)(=O)c1ccc(C)cc1	DSG3 Ab inh -60
O=C(Nc1ccc(Cc2ccc(NC(=O)C3CC3)cc2)cc1)C1CC1	none
Cc1cccc(NC(=O)C2CCCN(S(=O)(=O)c3ccc4c(c3)oc(=O)n4C)C2)c1 (configuration not stated)	AGP1 TOR yeast inconclusive, RPL19A-GFP yeast 45[may fluoresce violet], CIT2 TOR yeast inconclusive, MEP2-GFP yeast 202[may fluoresce violet]
CCCc1cc(=O)oc2cc(C)cc(OCC(=O)NCCN3CCOCC3)c12	none
C/C(CC(=O)Nc1cc(C)ccn1)=N\NC(=O)c1cccc(F)c1	MEP2-GFP yeast 183.1 (no result: DSG3 Ab inh)
O=C(NC1CCCC1)C(c1ccncc1)N(C(=O)Cc1cccs1)c1cccc(F)c1 (configuration not stated)	none
CCCCOc1ccccc1Cn1c(=O)oc2ccccc21	CIT2 TOR yeast inconclusive, MEP2-GFP yeast 178[may fluoresce violet] (no result: AGP1 TOR yeast)
CCOc1ccc(-c2nc3scc(-c4cccs4)c3c(=O)[nH]2)cc1	DSG3 Ab inh 70.7
